What follows are sequences tested on PPARa:RXRa (NR concentration 270 nM, RXRa partner concentration 90 nM) (assay: PBM binding z-score (relative to random genomic background probes); higher = stronger binding; sequences stand for … in GC…GCGATTGACAGCGTAGAATGAAGG).
In short: (§1)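 On custom Agilent 4×180K arrays, double-stranded probes with 34-nt variable regions carried direct-repeat seeds, single-nucleotide variants, half-site ablations or random human genomic background. Ligand-free nuclear receptor dimers were applied for 1 h, and binding was read with antibodies against each partner (one per run). Binding z-scores come from regression-normalized fluorescence, with the random background probes as reference.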
AGAATCAGGTTATTAAGATCAGGGAATTGCGGTC showed a PBM binding z-score of 1.16.
Sequence TCGAGTAGGTTAGGGGTATTCAGAATGGCGTCGA has a PBM binding z-score of 1.66.
With CCTACTGGGCCCTTCAGAGGTCATTGATCATATG the PBM binding z-score was 3.32.
For GAGACTGGGGCAAAGCAGGTTACCATAAGGTTGG, the PBM binding z-score was 2.04.
CCCACTGGGCCACGAAAGGTCATTGATTCAGTGA was tested, and the PBM binding z-score was 4.8.
With CCAGACAGGTGAGAAGGTCACTCAGCCTCGATTA the PBM binding z-score was 3.65.
In the case of ATCGAAAGCTCGTGAGGTGAGTATACAGAAAGGC, the PBM binding z-score is reported as -0.128.
TCTAGTTGGTCAAAGGTCACACATTCGAAATGCG showed a PBM binding z-score of 6.86.
With TAGCGTAGGTCAGATCGGGCCAGTATACGCTATA the PBM binding z-score was 1.99.
Work on TCTGGTAGATCAAAGGTTAAGAAAGCCGAAGCCT yielded a PBM binding z-score of 3.73.
Work on CGTCCAAGGTCAAGGTCAGTCAAAGAGACTCGAA yielded a PBM binding z-score of 5.93.
TCATATAGGTAAAGGTGAAAGTCGAACGATATGA showed a PBM binding z-score of 3.41.
For ACAGACAGGTGAGTGAAGGCAACTCAGCTGGACG, the PBM binding z-score was -0.0544.
Work on AGAATGAGGTTATTAAGCTCAGGGAATTGCGGTC yielded a PBM binding z-score of 2.6.
For CGTCCAAGGTAAGCAGGTCAGTGAAAGCGACGTG, the PBM binding z-score was 1.25.
Work on ACTAGTTTGTCAGCTGAGGTCACACACAATTCGG yielded a PBM binding z-score of 3.71.
With TCTTGTAGATCAGCAGGTTCAGAAAGCTGGCCAA the PBM binding z-score was 0.609.
Work on ACAGACAGGTGAGTGAAGGAAACTCAGCTGGACG yielded a PBM binding z-score of -1.08.
Sequence TCTTGTAGATCAAAAGAGGTTAAGAAAGTGCGCT has a PBM binding z-score of 1.89.
Work on TTACCGAGGTGAAGGTCGTTGATCCCTCTGTAGA yielded a PBM binding z-score of 2.95.
In the case of CCGAGTAGGTTATGAGGCATTCAGGCAACGGTGA, the PBM binding z-score is reported as 1.02.
For CGAACTAGGTCATGCAGGACAGTGAATACATTGA, the PBM binding z-score was 4.66.
CGTCCAAGGTGAGAGAGGTCAGTGAATGCCGAGT gave a PBM binding z-score of 3.11.
ACACGGAGGACAAAGGTCAGAGCTACGCCAGTGA was tested, and the PBM binding z-score was 5.18.
AGTCAAAGTTCGTCTAGGTAACGTAAGATATGCT was tested, and the PBM binding z-score was 1.84.
With AAAACAGGGTCACTAGGCCAGAGTAGGTACGAAT the PBM binding z-score was 6.07.
With ACAGACAGGTGAGTGAAGGTAATTCAGCTGGACG the PBM binding z-score was -0.0438.
For ATCTCTAGGTAACCAAGTTCAATGAATGCCGAAC, the PBM binding z-score was 1.76.
Work on GGAACGAGGGCAAGTTGATAGCGGAGTTTGATGG yielded a PBM binding z-score of 1.7.
For ACCATTAGTTGAGACGAGGGCAACCGATAGGTTG, the PBM binding z-score was 0.553.
Sequence ATATGTAGGTTATCGGTTCATTCAGTTTGCGCAT has a PBM binding z-score of 3.91.
Sequence AGAATGAGGTTAAGAACAGGGAAACAGAATACAT has a PBM binding z-score of 3.18.
In the case of TCTCGGAGGCCACGAAAGGTCAGAGCTCGACATC, the PBM binding z-score is reported as 3.82.
Sequence TCTAGTTGGTCAAAGGTCATACACTCGAAATGCG has a PBM binding z-score of 6.59.
In the case of CTAACTAGGTCAAGGACAGTGAATCTCCGCACGC, the PBM binding z-score is reported as 4.99.
Sequence TTGCCTAGGTCAGATCGGGCCAGTATACGCTATA has a PBM binding z-score of 1.51.
Sequence ACTACTTGGTCAGCTGAGGTCACACACAATTCGG has a PBM binding z-score of 3.76.
CGTCCAAGGTCAGCAAGTCAGTGAAAGCGACGTG showed a PBM binding z-score of 4.25.
In the case of CCTTTCGGGTCACGAGGTTATAGCACGACGAGCG, the PBM binding z-score is reported as 6.42.
CGTCAAAATTCAACTAAGGTAACGTAAAGCACGC showed a PBM binding z-score of 0.568.

The sequences below were run on PPARg:RXRa (NR concentration 180 nM, RXRa partner concentration 90 nM) in the same assay as above.
In short: as §1
AGAATCAGGTTATTAAGATCAGGGAATTGCGGTC showed a PBM binding z-score of 0.693.
Sequence TCGAGTAGGTTAGGGGTATTCAGAATGGCGTCGA has a PBM binding z-score of 2.37.
CCTACTGGGCCCTTCAGAGGTCATTGATCATATG was tested, and the PBM binding z-score was 0.503.
Sequence GAGACTGGGGCAAAGCAGGTTACCATAAGGTTGG has a PBM binding z-score of 2.19.
With CCCACTGGGCCACGAAAGGTCATTGATTCAGTGA the PBM binding z-score was 4.92.
CCAGACAGGTGAGAAGGTCACTCAGCCTCGATTA showed a PBM binding z-score of 2.01.
For ATCGAAAGCTCGTGAGGTGAGTATACAGAAAGGC, the PBM binding z-score was 0.416.
TCTAGTTGGTCAAAGGTCACACATTCGAAATGCG showed a PBM binding z-score of 11.5.
With TAGCGTAGGTCAGATCGGGCCAGTATACGCTATA the PBM binding z-score was 0.602.
TCTGGTAGATCAAAGGTTAAGAAAGCCGAAGCCT was tested, and the PBM binding z-score was 6.37.
CGTCCAAGGTCAAGGTCAGTCAAAGAGACTCGAA gave a PBM binding z-score of 6.39.
In the case of TCATATAGGTAAAGGTGAAAGTCGAACGATATGA, the PBM binding z-score is reported as 4.01.
ACAGACAGGTGAGTGAAGGCAACTCAGCTGGACG was tested, and the PBM binding z-score was 0.543.
AGAATGAGGTTATTAAGCTCAGGGAATTGCGGTC was tested, and the PBM binding z-score was 0.995.
Work on CGTCCAAGGTAAGCAGGTCAGTGAAAGCGACGTG yielded a PBM binding z-score of 0.208.
For ACTAGTTTGTCAGCTGAGGTCACACACAATTCGG, the PBM binding z-score was 1.49.
TCTTGTAGATCAGCAGGTTCAGAAAGCTGGCCAA showed a PBM binding z-score of -0.665.
ACAGACAGGTGAGTGAAGGAAACTCAGCTGGACG showed a PBM binding z-score of 0.519.
In the case of TCTTGTAGATCAAAAGAGGTTAAGAAAGTGCGCT, the PBM binding z-score is reported as -0.0297.
Sequence TTACCGAGGTGAAGGTCGTTGATCCCTCTGTAGA has a PBM binding z-score of 3.07.
Work on CCGAGTAGGTTATGAGGCATTCAGGCAACGGTGA yielded a PBM binding z-score of 1.3.
For CGAACTAGGTCATGCAGGACAGTGAATACATTGA, the PBM binding z-score was 7.65.
CGTCCAAGGTGAGAGAGGTCAGTGAATGCCGAGT gave a PBM binding z-score of 1.
In the case of ACACGGAGGACAAAGGTCAGAGCTACGCCAGTGA, the PBM binding z-score is reported as 7.55.
With AGTCAAAGTTCGTCTAGGTAACGTAAGATATGCT the PBM binding z-score was 2.79.
AAAACAGGGTCACTAGGCCAGAGTAGGTACGAAT showed a PBM binding z-score of 8.29.
ACAGACAGGTGAGTGAAGGTAATTCAGCTGGACG gave a PBM binding z-score of 0.499.
With ATCTCTAGGTAACCAAGTTCAATGAATGCCGAAC the PBM binding z-score was 1.26.
Sequence GGAACGAGGGCAAGTTGATAGCGGAGTTTGATGG has a PBM binding z-score of 0.963.
Sequence ACCATTAGTTGAGACGAGGGCAACCGATAGGTTG has a PBM binding z-score of 0.56.
ATATGTAGGTTATCGGTTCATTCAGTTTGCGCAT was tested, and the PBM binding z-score was 5.47.
In the case of AGAATGAGGTTAAGAACAGGGAAACAGAATACAT, the PBM binding z-score is reported as 2.15.
TCTCGGAGGCCACGAAAGGTCAGAGCTCGACATC showed a PBM binding z-score of 1.39.
TCTAGTTGGTCAAAGGTCATACACTCGAAATGCG showed a PBM binding z-score of 10.8.
With CTAACTAGGTCAAGGACAGTGAATCTCCGCACGC the PBM binding z-score was 8.18.
Sequence TTGCCTAGGTCAGATCGGGCCAGTATACGCTATA has a PBM binding z-score of 0.532.
Work on ACTACTTGGTCAGCTGAGGTCACACACAATTCGG yielded a PBM binding z-score of 2.24.
With CGTCCAAGGTCAGCAAGTCAGTGAAAGCGACGTG the PBM binding z-score was 2.21.
Sequence CCTTTCGGGTCACGAGGTTATAGCACGACGAGCG has a PBM binding z-score of 7.34.
In the case of CGTCAAAATTCAACTAAGGTAACGTAAAGCACGC, the PBM binding z-score is reported as 0.569.

— the supplement of paper PMC6555819
